Test results: ChEMBL document CHEMBL3988442, “University of Dundee, Small-Polar-MMV Screening Library” (2021)
For some of these results: Measured potencies and affinities stand elsewhere.

What was measured:
Set-up in all cases: scale not given: direction of the effect not stated beside the values
[1] = target: Protein translocase subunit SecA (Escherichia coli (strain K12)) (UniProt P10408); test: Assay to Identify E. coli SecA ATPase Inhibitors; type: functional; details: 30 µM
[2] = target: T1, Ubiquitin-activating enzyme e1, putative (Leishmania donovani (strain BPK282A1)) (UniProt E9BSI1); test: Leishmania donovani Ubiquitin Activating Enzyme (LdE1); type: functional; details: 30 µM
T1 sequence (whole entry): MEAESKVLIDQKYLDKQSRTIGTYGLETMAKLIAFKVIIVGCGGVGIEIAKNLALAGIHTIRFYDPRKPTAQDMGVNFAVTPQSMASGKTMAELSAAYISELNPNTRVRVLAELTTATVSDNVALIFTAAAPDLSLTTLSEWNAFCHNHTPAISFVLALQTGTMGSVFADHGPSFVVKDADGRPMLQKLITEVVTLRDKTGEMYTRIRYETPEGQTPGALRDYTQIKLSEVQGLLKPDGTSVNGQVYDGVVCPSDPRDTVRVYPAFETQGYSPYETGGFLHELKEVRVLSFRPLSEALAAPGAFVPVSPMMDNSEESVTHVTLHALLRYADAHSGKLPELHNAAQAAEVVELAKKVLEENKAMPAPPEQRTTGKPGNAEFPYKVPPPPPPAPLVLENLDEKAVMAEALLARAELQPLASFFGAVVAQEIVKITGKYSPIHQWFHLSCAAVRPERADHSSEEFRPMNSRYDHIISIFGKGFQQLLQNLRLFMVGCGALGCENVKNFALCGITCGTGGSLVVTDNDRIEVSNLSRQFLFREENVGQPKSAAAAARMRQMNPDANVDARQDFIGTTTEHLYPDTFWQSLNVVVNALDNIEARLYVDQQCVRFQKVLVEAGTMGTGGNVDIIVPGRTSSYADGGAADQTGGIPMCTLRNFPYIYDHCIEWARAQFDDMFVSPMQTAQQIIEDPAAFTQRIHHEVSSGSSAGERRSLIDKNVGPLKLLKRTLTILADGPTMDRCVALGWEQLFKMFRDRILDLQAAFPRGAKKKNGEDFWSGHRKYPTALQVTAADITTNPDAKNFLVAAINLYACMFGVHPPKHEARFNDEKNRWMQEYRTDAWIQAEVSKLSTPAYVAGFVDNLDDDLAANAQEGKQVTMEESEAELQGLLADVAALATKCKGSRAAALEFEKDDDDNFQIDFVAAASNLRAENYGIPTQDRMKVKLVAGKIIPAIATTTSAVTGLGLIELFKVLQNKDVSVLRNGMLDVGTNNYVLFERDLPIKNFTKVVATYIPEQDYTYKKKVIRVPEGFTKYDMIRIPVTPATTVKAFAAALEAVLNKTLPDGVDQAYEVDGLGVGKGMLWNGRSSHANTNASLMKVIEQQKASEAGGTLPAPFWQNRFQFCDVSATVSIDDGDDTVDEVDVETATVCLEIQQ

[3] = target: T2, Aspartate--tRNA(Asp/Asn) ligase (Mycobacterium tuberculosis (strain ATCC 25618 / H37Rv)) (UniProt P9WFW3); test: Assay for Asp RNA synthetase-1 from Mycobacterium tuberculosis; type: functional; details: 30 µM; note: in the data most compounds retested in dose-response had high values
T2 sequence (whole entry): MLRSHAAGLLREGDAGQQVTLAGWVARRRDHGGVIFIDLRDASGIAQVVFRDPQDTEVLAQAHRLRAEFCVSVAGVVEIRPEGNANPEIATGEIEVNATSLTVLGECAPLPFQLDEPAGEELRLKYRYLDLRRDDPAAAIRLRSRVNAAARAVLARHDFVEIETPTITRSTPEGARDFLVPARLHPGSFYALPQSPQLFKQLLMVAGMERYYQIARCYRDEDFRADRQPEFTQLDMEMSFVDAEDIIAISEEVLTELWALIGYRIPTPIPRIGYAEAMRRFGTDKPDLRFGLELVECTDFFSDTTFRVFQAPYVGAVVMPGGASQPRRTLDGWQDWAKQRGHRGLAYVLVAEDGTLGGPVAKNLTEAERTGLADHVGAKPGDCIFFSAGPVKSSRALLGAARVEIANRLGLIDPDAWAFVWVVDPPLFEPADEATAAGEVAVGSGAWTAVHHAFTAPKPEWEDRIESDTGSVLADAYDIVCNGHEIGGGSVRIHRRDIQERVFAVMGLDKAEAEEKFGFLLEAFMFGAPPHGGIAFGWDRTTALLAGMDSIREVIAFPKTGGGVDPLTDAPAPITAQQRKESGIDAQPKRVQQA

[4] = target: Sialic acid-binding Ig-like lectin 9 (Homo sapiens) (UniProt Q9Y336); test: Hs-Siglec9 ALPHAscreen SOP 20170721; details: 10 µM
Trypanosoma cruzi = test: Trypanosoma cruzi phosphomannomutase and mannose-1-phosphate guanylyltransferase assay; type: functional; details: 10 µM
[5] = target: T3, Arginase-2, mitochondrial (Homo sapiens) (UniProt P78540); test: in vitro enzyme assay to detect the production of urea directly proportional to the activity of Arginase II; type: functional; details: 33.3 µM; note: in the data most compounds retested in dose-response had high values
T3 sequence (whole entry): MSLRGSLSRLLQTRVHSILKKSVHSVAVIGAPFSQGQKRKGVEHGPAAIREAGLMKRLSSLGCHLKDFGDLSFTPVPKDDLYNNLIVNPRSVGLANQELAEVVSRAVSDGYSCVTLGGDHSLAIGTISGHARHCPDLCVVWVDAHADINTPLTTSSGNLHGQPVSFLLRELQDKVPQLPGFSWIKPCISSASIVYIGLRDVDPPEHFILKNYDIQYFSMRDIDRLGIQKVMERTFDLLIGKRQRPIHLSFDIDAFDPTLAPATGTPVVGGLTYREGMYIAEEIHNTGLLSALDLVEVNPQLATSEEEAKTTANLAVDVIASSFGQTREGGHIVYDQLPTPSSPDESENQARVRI

[6] = target: T4, Proteasome subunit beta (Trypanosoma cruzi) (UniProt O96673); test: Trypanosoma cruzi proteasome chymotrypsin-like activity (TcProtChymo) assay.; note: in the data most compounds retested in dose-response had high values; type: functional; details: 9.37 µM
T4 sequence (whole entry): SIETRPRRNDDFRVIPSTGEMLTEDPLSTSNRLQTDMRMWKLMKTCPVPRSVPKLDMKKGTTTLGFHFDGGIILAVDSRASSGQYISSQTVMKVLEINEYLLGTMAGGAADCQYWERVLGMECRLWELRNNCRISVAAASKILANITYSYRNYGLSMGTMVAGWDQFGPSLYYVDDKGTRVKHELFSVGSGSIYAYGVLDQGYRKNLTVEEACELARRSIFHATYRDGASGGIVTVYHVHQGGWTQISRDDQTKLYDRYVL

Homo sapiens = species: Homo sapiens; test: To identify inhibition of the IFN signalling (Jak-Stat) pathway via expression of an eGFP reporter gene under the control of an IFN-stimulated response element (ISRE) containing MxA promoter.; type: functional; details: 30 µM
[7] = target: Shiga toxin 2 (Escherichia coli O157:H7) (UniProt P09385+P09386); test: E. coli 0.157:H7 Shiga Toxin SOP - stx2 screening assay; type: functional; details: 30 µM
[8] = target: T5, Tyrosyl-tRNA synthetase, putative (Trypanosoma cruzi (strain CL Brener)) (UniProt Q4DSP6); test: Trypanosoma cruzi tyrosyl tRNA synthetase (TcYRS) _High Tyrosine SOP; type: functional; details: 30 µM; note: in the data most compounds retested in dose-response had high values
T5 sequence (whole entry): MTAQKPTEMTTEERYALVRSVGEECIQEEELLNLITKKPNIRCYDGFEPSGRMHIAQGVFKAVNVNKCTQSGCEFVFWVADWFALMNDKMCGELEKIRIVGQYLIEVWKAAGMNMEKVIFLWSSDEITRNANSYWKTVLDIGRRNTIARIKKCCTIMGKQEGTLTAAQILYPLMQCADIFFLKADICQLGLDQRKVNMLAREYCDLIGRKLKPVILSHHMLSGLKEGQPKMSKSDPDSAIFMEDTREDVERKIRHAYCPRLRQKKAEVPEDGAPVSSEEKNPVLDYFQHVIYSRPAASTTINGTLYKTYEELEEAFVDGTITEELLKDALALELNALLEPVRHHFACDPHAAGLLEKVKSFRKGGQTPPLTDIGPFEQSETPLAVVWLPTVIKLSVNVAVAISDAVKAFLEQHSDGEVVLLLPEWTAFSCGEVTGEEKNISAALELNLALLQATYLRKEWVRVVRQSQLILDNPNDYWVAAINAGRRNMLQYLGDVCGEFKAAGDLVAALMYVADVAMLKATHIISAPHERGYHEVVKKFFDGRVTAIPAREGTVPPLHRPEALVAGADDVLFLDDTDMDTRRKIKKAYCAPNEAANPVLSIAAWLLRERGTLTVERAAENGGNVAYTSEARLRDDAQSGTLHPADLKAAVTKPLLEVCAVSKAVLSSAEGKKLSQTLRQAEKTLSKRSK

[9] = target: T5, Tyrosyl-tRNA synthetase, putative (Trypanosoma cruzi (strain CL Brener)); test: Trypanosoma cruzi tyrosyl tRNA synthetase (TcYRS) SOP; type: functional; details: 30 µM
[10] = target: Chromo domain-containing protein 1 (Saccharomyces cerevisiae (strain ATCC 204508 / S288c) (Baker's yeast)) (UniProt P32657); test: ScCHD-1 Enzyme Inhibition Assay; type: functional; details: 30 µM; note: in the data most compounds retested in dose-response had high values
Sequence of Chromo domain-containing protein 1 (Saccharomyces cerevisiae (strain ATCC 204508 / S288c) (Baker's yeast)) (P32657 whole entry, the tested form may be a part): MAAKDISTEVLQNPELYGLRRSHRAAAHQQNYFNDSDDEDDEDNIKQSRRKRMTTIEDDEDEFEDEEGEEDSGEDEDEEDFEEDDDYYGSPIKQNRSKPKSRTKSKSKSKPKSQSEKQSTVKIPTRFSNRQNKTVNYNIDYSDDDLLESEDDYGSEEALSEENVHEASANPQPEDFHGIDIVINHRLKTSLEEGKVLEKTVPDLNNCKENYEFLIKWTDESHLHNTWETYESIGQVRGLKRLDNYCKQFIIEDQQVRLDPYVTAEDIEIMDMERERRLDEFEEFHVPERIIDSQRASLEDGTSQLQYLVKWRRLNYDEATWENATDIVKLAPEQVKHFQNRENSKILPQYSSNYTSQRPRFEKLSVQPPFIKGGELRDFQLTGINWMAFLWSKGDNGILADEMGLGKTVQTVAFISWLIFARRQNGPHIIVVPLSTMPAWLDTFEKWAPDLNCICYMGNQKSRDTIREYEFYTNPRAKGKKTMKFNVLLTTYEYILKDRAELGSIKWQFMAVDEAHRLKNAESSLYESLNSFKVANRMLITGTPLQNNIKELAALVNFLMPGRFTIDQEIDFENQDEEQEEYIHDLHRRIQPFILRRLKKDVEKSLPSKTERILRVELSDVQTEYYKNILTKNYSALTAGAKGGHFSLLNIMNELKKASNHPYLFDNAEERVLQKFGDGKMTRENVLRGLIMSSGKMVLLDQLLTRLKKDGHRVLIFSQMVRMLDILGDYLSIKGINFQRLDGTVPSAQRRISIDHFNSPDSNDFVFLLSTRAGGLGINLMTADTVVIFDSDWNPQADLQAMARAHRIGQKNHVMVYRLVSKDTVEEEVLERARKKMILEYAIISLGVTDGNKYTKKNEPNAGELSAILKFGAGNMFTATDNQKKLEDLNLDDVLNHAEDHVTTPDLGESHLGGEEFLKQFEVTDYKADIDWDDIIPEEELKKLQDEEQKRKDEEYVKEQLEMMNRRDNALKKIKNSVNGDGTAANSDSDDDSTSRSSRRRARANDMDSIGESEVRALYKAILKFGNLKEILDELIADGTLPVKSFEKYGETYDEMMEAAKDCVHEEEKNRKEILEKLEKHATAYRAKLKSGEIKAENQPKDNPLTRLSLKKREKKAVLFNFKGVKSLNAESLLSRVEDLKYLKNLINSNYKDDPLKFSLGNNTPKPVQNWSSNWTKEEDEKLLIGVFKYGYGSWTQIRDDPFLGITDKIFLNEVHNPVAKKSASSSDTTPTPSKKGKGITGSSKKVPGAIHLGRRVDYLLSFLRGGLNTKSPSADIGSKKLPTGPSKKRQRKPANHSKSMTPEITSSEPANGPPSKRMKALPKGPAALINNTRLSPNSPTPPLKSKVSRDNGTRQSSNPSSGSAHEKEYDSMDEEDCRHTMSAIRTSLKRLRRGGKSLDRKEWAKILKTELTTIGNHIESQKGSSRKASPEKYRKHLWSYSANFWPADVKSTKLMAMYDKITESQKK

Sequence of Protein translocase subunit SecA (Escherichia coli (strain K12)) (P10408 whole entry): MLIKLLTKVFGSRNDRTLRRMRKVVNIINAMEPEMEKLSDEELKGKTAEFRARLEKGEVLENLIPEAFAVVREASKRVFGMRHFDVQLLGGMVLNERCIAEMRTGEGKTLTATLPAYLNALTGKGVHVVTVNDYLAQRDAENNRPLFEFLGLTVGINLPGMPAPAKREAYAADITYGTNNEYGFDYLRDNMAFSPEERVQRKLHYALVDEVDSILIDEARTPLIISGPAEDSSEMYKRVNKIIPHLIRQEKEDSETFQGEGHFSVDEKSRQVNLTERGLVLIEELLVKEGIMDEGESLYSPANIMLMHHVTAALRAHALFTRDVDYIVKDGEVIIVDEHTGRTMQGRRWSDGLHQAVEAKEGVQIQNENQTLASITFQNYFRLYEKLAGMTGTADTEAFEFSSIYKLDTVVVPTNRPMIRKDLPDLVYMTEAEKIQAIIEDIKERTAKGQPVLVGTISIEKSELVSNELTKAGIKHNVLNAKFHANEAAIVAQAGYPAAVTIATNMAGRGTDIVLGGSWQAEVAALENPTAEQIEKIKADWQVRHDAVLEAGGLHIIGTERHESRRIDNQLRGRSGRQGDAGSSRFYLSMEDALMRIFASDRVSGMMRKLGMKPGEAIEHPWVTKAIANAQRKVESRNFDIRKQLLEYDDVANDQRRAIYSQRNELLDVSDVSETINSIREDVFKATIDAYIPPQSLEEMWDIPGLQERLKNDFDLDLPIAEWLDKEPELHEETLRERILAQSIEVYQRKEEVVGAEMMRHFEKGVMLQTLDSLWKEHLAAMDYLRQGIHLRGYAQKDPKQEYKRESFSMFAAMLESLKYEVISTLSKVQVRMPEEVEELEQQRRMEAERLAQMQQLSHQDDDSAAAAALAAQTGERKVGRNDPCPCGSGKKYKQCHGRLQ
Sequence of Sialic acid-binding Ig-like lectin 9 (Homo sapiens) (Q9Y336 whole entry): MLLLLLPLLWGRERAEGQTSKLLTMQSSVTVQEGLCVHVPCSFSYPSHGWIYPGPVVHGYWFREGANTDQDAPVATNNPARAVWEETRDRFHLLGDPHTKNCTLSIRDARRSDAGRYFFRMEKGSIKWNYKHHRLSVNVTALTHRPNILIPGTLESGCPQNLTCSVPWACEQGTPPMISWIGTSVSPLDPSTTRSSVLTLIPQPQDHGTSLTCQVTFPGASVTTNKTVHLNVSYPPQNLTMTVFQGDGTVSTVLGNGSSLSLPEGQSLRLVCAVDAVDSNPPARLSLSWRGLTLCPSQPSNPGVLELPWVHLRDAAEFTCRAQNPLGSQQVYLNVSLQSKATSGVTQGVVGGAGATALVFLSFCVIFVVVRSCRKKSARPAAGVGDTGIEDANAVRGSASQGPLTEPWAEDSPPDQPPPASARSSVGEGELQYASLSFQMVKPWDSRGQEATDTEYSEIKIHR

COc1cccc([C@@H]2CCN(Cc3ccc4ccccc4n3)C[C@H]2O)c1
Percent Effect [1]: -6.38% | Percent Effect [2]: 5.41% | Percent Effect [3]: -2.79% | Percent Effect [4]: 14.7% | Percent Effect (Trypanosoma cruzi): 4.56% | Percent Effect [5]: 18.5% | Percent Effect [6]: 9.76% | Percent Effect (Homo sapiens): 1.68% | Percent Effect [7]: -2.3% | Percent Effect [8]: 7.98% | Percent Effect [9]: 19.5% | Percent Effect [10]: -2.92%

COCCN1C[C@H]2[C@@H](C1)N(C(=O)COc1ccccc1)CC[C@H]2OC
Percent Effect [1]: -3.67% | Percent Effect [2]: 3.9% | Percent Effect [3]: -1.3% | Percent Effect [4]: 0.149% | Percent Effect (Trypanosoma cruzi): 5.36% | Percent Effect [5]: -4.45% | Percent Effect [6]: 19.7% | Percent Effect (Homo sapiens): -1.44% | Percent Effect [7]: -14.5% | Percent Effect [8]: 5.79% | Percent Effect [9]: 15.4% | Percent Effect [10]: 36.6%

CN1CCC2(CC1)C(=O)N(CC1CC1)c1ccccc12
Percent Effect [1]: -2.83% | Percent Effect [2]: 9.09% | Percent Effect [3]: -2.3% | Percent Effect [4]: -0.296% | Percent Effect (Trypanosoma cruzi): -1.69% | Percent Effect [5]: 3.65% | Percent Effect [6]: 1.12% | Percent Effect (Homo sapiens): 2.83% | Percent Effect [7]: 4.66% | Percent Effect [8]: -0.966% | Percent Effect [9]: 0% | Percent Effect [10]: -9.03%

O=C1CC2(CCCNC2)C(=O)N1Cc1ccccc1 (stereo unspecified)
Percent Effect [1]: -1.32% | Percent Effect [2]: -16.9% | Percent Effect [3]: 1.23% | Percent Effect [4]: -1.16% | Percent Effect (Trypanosoma cruzi): -6.57% | Percent Effect [5]: 0.457% | Percent Effect [6]: 16.4% | Percent Effect (Homo sapiens): 15% | Percent Effect [7]: 2.48% | Percent Effect [8]: 2.9% | Percent Effect [9]: 0% | Percent Effect [10]: -9.23%

COCCNC(=O)[C@@]12CCO[C@@H]1CCN(Cc1c(C)noc1C)C2
Percent Effect [1]: -4.83% | Percent Effect [2]: 14.3% | Percent Effect [3]: 11.2% | Percent Effect [4]: -7.07% | Percent Effect (Trypanosoma cruzi): 1.85% | Percent Effect [5]: 3.24% | Percent Effect [6]: 8.91% | Percent Effect (Homo sapiens): -9.54% | Percent Effect [7]: -12.8% | Percent Effect [8]: 14.2% | Percent Effect [9]: 12.8% | Percent Effect [10]: -1.61%

COc1ccc(C)cc1CC(=O)N1CCN(CC(C)O)CC1 (stereo unspecified)
Percent Effect [1]: -3.62% | Percent Effect [2]: 15.6% | Percent Effect [3]: 3.12% | Percent Effect [4]: 6.85% | Percent Effect (Trypanosoma cruzi): 5.6% | Percent Effect [5]: -5.53% | Percent Effect [6]: 8.07% | Percent Effect (Homo sapiens): 0.0446% | Percent Effect [7]: -20.5% | Percent Effect [8]: 4.9% | Percent Effect [9]: 18.8% | Percent Effect [10]: -7.21%

O=C1N(Cc2cccnc2)CCC12CCCNC2 (stereo unspecified)
Percent Effect [1]: -3.76% | Percent Effect [2]: 16.9% | Percent Effect [3]: 2.62% | Percent Effect [4]: -3.98% | Percent Effect (Trypanosoma cruzi): -3.19% | Percent Effect [5]: 0.913% | Percent Effect [6]: 20% | Percent Effect (Homo sapiens): 34% | Percent Effect [7]: 7.06% | Percent Effect [8]: 1.93% | Percent Effect [9]: 2.5% | Percent Effect [10]: -10.7%

COc1ccc(C(=O)C2CCCN(Cc3ccncc3)C2)c(OC)c1 (stereo unspecified)
Percent Effect [1]: -6.33% | Percent Effect [2]: 5.41% | Percent Effect [3]: -0.276% | Percent Effect [4]: 12.6% | Percent Effect (Trypanosoma cruzi): 5.33% | Percent Effect [5]: 15% | Percent Effect [6]: 5.31% | Percent Effect (Homo sapiens): 10.7% | Percent Effect [7]: 11% | Percent Effect [8]: 5.85% | Percent Effect [9]: 12.2% | Percent Effect [10]: 83.7%

CC(C)(C)n1cc(C(=O)NCCCn2ccnc2)c2cccnc21
Percent Effect [1]: 3.93% | Percent Effect [2]: 17.3% | Percent Effect [3]: 6.13% | Percent Effect [4]: -8.62% | Percent Effect (Trypanosoma cruzi): 4.73% | Percent Effect [5]: 1.77% | Percent Effect [6]: 19.1% | Percent Effect (Homo sapiens): 29.9% | Percent Effect [7]: -3.75% | Percent Effect [8]: 2.12% | Percent Effect [9]: 15% | Percent Effect [10]: -24.1%

Cc1cc(C(=O)NC2CCCN(c3ccccc3)C2=O)on1 (stereo unspecified)
Percent Effect [3]: 0.287%

O=C(Cn1ccc2c(Cl)cccc21)N1CCC2(CC1)OCCO2
Percent Effect [1]: -2.33% | Percent Effect [2]: 10.8% | Percent Effect [3]: 0.188% | Percent Effect [4]: 5.66% | Percent Effect (Trypanosoma cruzi): 1.46% | Percent Effect [5]: 49.3% | Percent Effect [6]: 11.8% | Percent Effect (Homo sapiens): 12.8% | Percent Effect [7]: 1.14% | Percent Effect [8]: 4.79% | Percent Effect [9]: 19.5% | Percent Effect [10]: -2.23%
